In PubChem BioAssay (NCI):
Where “and” joins values, the source holds several entries; their conditions need not be identical. Equal values may be shown once. About 83,000 compounds went through this panel and 20% of them were active in at least one assay; those are over-represented in the sample as a whole.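 A percent growth of 40 corresponds to 60% growth inhibition; 0 means no net growth; -100 means all cells died. Active threshold: below 10.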 A number with no mark means an inactive call. Calls of active or inactive are those of the source.

test system: MDA-MB-468 breast; assay: NCI-60 one-dose screen, 48 h (100 = growth as untreated, 0 = no growth, -100 = all killed); settings: 10 µM unless noted

Row | SMILES | growth
1 | Cc1ccc(-c2nc(C#N)c(S(=O)(=O)n3nc(C)cc3N)o2)cc1 | 57.7%
2 | COc1ccc(C(=O)/C=C/c2c(C(F)(F)F)nc3sccn23)cc1OC | -21.1% (active)
3 | N/C(=N\c1nc2ccccc2s1)NC(=O)Nc1ccccc1 | 31.4%
4 | C=C(C[C@@](O)(C(=O)Oc1ccccc1)C(=O)C1CCCCC1)c1ccccc1 | 85.3%
5 | N#Cc1c(N2CCOCC2)nc2sc3cc(Cl)ccc3n2c1=N | 15.8%
6 | O=C(CN1C(=O)/C(=C/c2ccc(Cl)cc2)SC1=S)NCCCN1CCOCC1 | 94.3%
7 | Cc1cc(C)c(O)c(C(=O)CC(Br)C(=O)O)c1 (stereo not given) | 74.9%
8 | CN(C)CCC1(c2ccccc2)CCN(C)C1=O (stereo not given) | 94.7%
9 | COc1cc2nc(N3CCCC3)nc(NCc3ccccc3)c2cc1OC | 45.2%
10 | CCCCCC/C=C1\CCC(CN2CCCC2)C1=O (stereo not given) | 73.2%
11 | CC(C)C(NC(=O)CN)C(=O)O (stereo not given) | 104%
12 | COc1ccc(N2C(=O)c3cc(Cl)ccc3NC2SCc2ccccc2)cc1 (stereo not given) | 98.1%
13 | COc1ccc2[nH]c(=O)c(/C=C/C(=O)/C=C/c3ccc(O)c(OC)c3)cc2c1 | -32.1% (active)
14 | CC1(C)OC2[C@@H](CNC(=O)NC(=O)NC(=O)CI)O[C@@H](n3cnc4c(NC(=O)Nc5ccccc5)ncnc43)[C@H]2O1 (stereo not given in full) | 64%
15 | C=CC(=O)Nc1cc(Nc2nccc(-c3cn(C)c4ccccc34)n2)c(OC)cc1N(C)CCN(C)C | -74.1% (active)
16 | O=C(Nc1ccc(F)cc1F)c1cc(Cl)ccc1O | -4.07% (active)
17 | c1ccc(CCn2cccc2)nc1 | 114%
18 | CCc1ccc2c(c1)N(CCO)C1=C(C(=O)OC1)C2c1cccc(Cl)c1 (stereo not given) | 20.1%
19 | NN=C(c1ccc(Cl)cc1)c1ccc(Cl)cc1 | 111%
20 | N#CCc1csc(Cc2ccccc2)n1 | 107%

Row | SMILES | growth
21 | NC(=O)NNC(=O)c1ccccc1 | 110%
22 | COc1ccc(/C=C2\Oc3cc(OCCCCCN4CCCCC4)ccc3C2=O)cc1OC | 57.6%
23 | Clc1ccc2c(c1)C[C@H]1C[C@@H](c3cccs3)N2O1 | 106%
24 | C/C(=N\OC(=O)Nc1ccccc1)c1ccccc1 | 83.2%
25 | COc1ccc(-c2cc(-c3ccc(N(C)C)cc3)nc(NC(=O)c3cccnc3)n2)cc1 | 106%
26 | COc1cc(-c2cc3ncccc3c3nc(N)c4cccnc4c23)cc(OC)c1OC | -3.2% (active)
27 | NCCOc1ncccc1/C=C1\c2ccccc2-c2ccc(C(F)F)cc21 | 85.5%
28 | O=C1[C@@H]2Cc3c([nH]c4ccccc34)[C@H](c3c(Cl)cccc3Cl)N2C(=O)CN1C1CCN(Cc2ccccc2)CC1 | -33.4% (active)
29 | N=C(N)c1ccc(-c2ccc(-c3ccccc3)o2)nc1 | 59.9%
30 | COc1cc(/C=C2\CN(C)C/C(=C\c3cc(CN4CCOCC4)c(O)c(OC)c3)C2=O)cc(CN2CCOCC2)c1O | 38.8%
31 | CC(=O)c1cc(-c2ccccc2N)n(-c2ccc3c(c2)OCO3)c1C | 30.5%
32 | Cc1ccc(NC(=S)NNC(=S)Nc2ccc(C)cc2)cc1 | 99.3% and 34%
33 | COc1ccc(Cn2c(NCCCN(C)C)nc(=O)n(Cc3ccc(F)cc3)c2=O)cc1 | 85.8%
34 | c1ccc(CP(Cc2ccccc2)c2ccccc2)cc1 | 98.6%
35 | C[C@H]1[C@H]2[C@H]3CC[C@@H]4[C@@]5(C)CC[C@H](O)C(C)(C)[C@@H]5CC[C@@]4(C)[C@]3(C)CC[C@]23CO[C@]1(C)[C@@H](C(=O)/C=C\c1ccco1)C3 | 19.3%
36 | O=C(Nc1ccc(F)cc1)c1cc([N+](=O)[O-])ccc1O | 56.3%
37 | CCN=c1cc2sc3cc(NCC)c(C)cc3nc-2cc1C | 30.7%
38 | CCOC(=O)c1coc(C(=O)OCC)c1C(=O)OCC | 107%
39 | CCN(CC)c1cc2oc3cc(N)cc(=N)c-3nc2cc1C | 38.3%
40 | Clc1nc2ccc(Br)cc2cc1-c1nc2ccccc2[nH]1 | 76.3%
